According to PubChem BioAssay:
Activity calls are given as the source filed them.

Key:
Albumin (Bos taurus) = Albumin (Bos taurus) (UniProt P02769); test: compounds binding labelled BSA control protein – biochemical, small-molecule microarray, Alexa647 label, 635/667 nm fluorescence, artefact control for SMM control protein annotation, profiling panel (AID 1118); conditions: BSA-A647 binding, fluorescence 635 nm, higher = more signal;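 further: score merges 667 nm emission intensity and signal-to-noise per printed compound spot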
Albumin (Bos taurus), sequence (P02769 whole entry, looked up): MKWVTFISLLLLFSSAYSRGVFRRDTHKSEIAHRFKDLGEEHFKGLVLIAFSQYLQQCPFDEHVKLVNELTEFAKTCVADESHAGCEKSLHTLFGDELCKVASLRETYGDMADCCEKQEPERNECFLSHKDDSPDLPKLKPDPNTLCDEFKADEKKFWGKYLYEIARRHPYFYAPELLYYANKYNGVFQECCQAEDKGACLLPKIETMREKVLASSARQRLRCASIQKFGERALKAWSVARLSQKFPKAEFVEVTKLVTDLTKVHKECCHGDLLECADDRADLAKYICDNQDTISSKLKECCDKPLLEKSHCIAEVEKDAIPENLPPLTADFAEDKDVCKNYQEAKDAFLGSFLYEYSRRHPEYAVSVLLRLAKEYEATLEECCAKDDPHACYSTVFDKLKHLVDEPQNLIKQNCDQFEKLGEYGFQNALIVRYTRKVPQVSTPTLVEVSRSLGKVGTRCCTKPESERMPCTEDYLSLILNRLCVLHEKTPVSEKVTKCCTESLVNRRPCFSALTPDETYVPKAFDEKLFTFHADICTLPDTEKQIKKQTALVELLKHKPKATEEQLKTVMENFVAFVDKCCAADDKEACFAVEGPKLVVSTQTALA

[1] = probe aXIP binding to arrayed compounds – biochemical, NeuroSMM set, 635/667 nm fluorescence, primary screen (AID 1119); conditions: small-molecule microarray, higher = more signal, called active from +8 up or from −8 down;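 further: probe is the protein aXip251-270 applied at 1 µg/mL to compound-printed slides; binding of probe to printed compounds measured as 667 nm fluorescence plus signal to noise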
[2] = probe aNOTCH3 binding on compound microarray – biochemical, small-molecule microarray, 635/667 nm fluorescence, primary screen (AID 1120); conditions: higher = more signal;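 further: probe is a biotin-tagged antibody raised against NOTCH3 rather than NOTCH3 protein; score merges spot fluorescence near 667 nm with spot signal to noise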
[3] = probe aNOTCH2 binding on compound microarray – biochemical, small-molecule microarray, 635/667 nm fluorescence, primary screen (AID 1121); conditions: higher = more signal;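 further: score merges feature fluorescence read at 667 nm with its signal to noise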
[4] = target: Carbonic anhydrase 2 (Homo sapiens) (UniProt P00918); test: compounds binding carbonic anhydrase 2 – biochemical, small-molecule microarray, Alexa647-labelled CAII, profiling panel (AID 1122); conditions: CAII-A647 binding fluorescence, higher = more signal
[5] = COS7 lysate on small-molecule microarray, probe aHis, 635 nm (AID 1123); conditions: COS7 cell lysate, fluorescence, higher = more signal;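 further: z-score combines 667nm fluorescence intensity with signal-to-noise per printed compound spot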
[6] = probe aLAP1 signal on lysate-treated microarray – cell lysate, small-molecule microarray, COS7 lysate, primary screen (AID 1124); conditions: probe aLAP1, fluorescence, higher = more signal;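 further: lysate comes from COS7 cells expressing LAP1 and is applied at 0.3 µg/mL; score merges spot fluorescence near 667 nm with signal-to-noise over triplicate slides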
Sam68 (KHDRBS1) = test: compounds binding KHDRBS1 protein – biochemical, small-molecule microarray, 635 nm fluorescence, primary screen (AID 1125); conditions: higher = more signal;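 further: score merges 667 nm channel intensity with signal to noise over triplicate slides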
[7] = tested on: Chordin-like protein 2 (CHRDL2); test: compounds binding chordin-like 2 – biochemical, small-molecule microarray, 635 nm fluorescence, primary screen (AID 1126); conditions: fluorescence 635 nm, higher = more signal;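 further: printed compound slides probed with Chrdl2 protein at 4 µg/mL for 1 h at 4 C; score merges 667 nm emission intensity with signal to noise over three replicate slides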
[8] = target: Concanavalin-A (Canavalia ensiformis) (UniProt P02866); test: compounds binding concanavalin A lectin – biochemical, small-molecule microarray, Alexa647 label, 635 nm, artefact control for SMM control protein annotation, primary screen (AID 1127); conditions: ConA-A647 binding fluorescence, higher = more signal;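 further: z combines 667 nm emission intensity with signal-to-noise across three replicate slides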
Concanavalin-A (Canavalia ensiformis), sequence (P02866 whole entry, looked up): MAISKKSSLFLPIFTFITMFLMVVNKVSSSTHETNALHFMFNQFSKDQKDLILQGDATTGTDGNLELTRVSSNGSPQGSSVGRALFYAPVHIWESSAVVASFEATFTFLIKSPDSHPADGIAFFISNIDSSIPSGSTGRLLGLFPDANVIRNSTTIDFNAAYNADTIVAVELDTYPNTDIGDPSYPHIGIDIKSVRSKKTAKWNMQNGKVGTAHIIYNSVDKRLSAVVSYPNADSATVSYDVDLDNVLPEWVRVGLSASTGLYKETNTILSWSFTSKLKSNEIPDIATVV

[9] = compounds binding Alexa647 anti-His antibody – biochemical, small-molecule microarray, 635 nm fluorescence, artefact control for SMM control protein annotation, primary screen (AID 1128); conditions: higher = more signal;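 further: score merges feature fluorescence with signal-to-noise for each printed compound spot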
[10] = tested on: Human papillomavirus type 1a E7 protein (residues 1-88); test: HPV1a E7 small-molecule binders, primary screen, biochemical, small-molecule microarray, residues 1-88, 635 nm (AID 1129); conditions: small-molecule microarray binding, fluorescence 635 nm; higher = more signal
[11] = target: Focal adhesion kinase 1 (Homo sapiens) (UniProt Q05397); test: PTK2 protein binding on printed compound slides – biochemical, small-molecule microarray, 635/667 nm fluorescence, BSA, DTT, primary screen (AID 1130); conditions: 635 nm fluorescence, higher = more signal;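 further: composite of spot emission at 667 nm and signal to noise over triplicate slides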
Focal adhesion kinase 1 (Homo sapiens), sequence (Q05397 whole entry, looked up): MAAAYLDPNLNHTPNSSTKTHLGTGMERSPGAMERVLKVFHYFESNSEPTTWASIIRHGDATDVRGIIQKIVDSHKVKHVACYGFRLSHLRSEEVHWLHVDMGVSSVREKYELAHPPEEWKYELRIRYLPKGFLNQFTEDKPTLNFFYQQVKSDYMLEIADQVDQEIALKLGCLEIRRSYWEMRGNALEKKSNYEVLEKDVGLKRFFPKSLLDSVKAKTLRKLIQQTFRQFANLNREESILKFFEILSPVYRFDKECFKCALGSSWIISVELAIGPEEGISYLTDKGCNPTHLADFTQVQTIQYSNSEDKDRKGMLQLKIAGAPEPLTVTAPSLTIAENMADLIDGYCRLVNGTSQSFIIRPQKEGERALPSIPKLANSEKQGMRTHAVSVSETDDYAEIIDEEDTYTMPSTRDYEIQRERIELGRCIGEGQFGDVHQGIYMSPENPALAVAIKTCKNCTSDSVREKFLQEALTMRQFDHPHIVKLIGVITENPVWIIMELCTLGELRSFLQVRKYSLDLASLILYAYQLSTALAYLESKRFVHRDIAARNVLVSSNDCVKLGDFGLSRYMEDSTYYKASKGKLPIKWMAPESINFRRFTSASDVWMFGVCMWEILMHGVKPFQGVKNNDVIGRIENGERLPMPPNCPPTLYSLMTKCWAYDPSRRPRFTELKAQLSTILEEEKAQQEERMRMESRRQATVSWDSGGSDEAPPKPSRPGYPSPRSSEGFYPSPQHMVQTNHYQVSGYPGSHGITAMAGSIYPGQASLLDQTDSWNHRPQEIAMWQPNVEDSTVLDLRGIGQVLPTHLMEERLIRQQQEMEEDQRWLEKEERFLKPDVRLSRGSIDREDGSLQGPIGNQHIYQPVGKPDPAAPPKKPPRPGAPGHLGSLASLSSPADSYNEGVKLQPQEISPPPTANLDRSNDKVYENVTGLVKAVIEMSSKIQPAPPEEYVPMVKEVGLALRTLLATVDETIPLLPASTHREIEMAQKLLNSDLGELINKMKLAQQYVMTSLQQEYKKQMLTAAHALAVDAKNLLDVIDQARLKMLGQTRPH

[12] = tested on: Fibrinogen (Alexa647-labelled); test: Alexa647-fibrinogen binding to printed small molecules – biochemical, small-molecule microarray, 635/667 nm fluorescence, artefact control for SMM control-protein annotation, profiling panel (AID 1131); conditions: fibrinogen-A647 binding fluorescence, higher = more signal;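 further: z-score merges 667 nm fluorescence with per-spot signal-to-noise over triplicate slides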
[13] = target: Follistatin (Homo sapiens) (UniProt P19883); test: FST protein binding to printed compounds – biochemical, small-molecule microarray, 635/667 nm fluorescence, primary screen (AID 1132); conditions: 635 nm fluorescence, higher = more signal
Follistatin (Homo sapiens), sequence (P19883 whole entry, looked up): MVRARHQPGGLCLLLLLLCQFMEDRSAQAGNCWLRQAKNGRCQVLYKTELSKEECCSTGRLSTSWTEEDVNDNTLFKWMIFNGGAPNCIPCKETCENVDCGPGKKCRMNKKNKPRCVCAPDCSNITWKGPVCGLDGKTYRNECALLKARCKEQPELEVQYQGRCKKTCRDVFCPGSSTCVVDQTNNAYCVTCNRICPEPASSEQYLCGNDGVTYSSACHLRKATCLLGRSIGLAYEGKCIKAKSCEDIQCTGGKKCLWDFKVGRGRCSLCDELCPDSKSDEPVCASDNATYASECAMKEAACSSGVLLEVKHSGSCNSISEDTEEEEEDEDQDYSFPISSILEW

[14] = target: Fibroblast growth factor 2 (Homo sapiens) (UniProt P09038); test: basic fibroblast growth factor binding to printed compounds – biochemical, small-molecule microarray, 635/667 nm fluorescence, primary screen (AID 1133); conditions: FGF2, fluorescence 635/667, higher = more signal
Fibroblast growth factor 2 (Homo sapiens), sequence (P09038 whole entry, looked up): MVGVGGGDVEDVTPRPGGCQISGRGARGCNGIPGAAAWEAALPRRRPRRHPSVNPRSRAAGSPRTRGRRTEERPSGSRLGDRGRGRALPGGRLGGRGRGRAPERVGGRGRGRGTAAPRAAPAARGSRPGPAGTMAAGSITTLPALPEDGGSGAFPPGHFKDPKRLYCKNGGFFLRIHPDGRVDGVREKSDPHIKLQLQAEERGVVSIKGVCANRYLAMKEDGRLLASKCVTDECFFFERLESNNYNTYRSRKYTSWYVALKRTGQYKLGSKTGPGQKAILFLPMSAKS

[15] = JC-1 mitochondrial potential readout, lung cancer cells – cell-based, A549, JC-1 fluorescence, basal, 24 h, 100 nL, profiling panel (AID 1138); conditions: higher = more signal;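 further: A549 lung adenocarcinoma cells under basal conditions with no added stimulus; test concentration not given here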
Lefty1 = Lefty1 protein binding to printed compounds – biochemical, small-molecule microarray, 635/667 nm fluorescence, primary screen (AID 1139); conditions: fluorescence 635/667, higher = more signal
[16] = tested on: wheat germ agglutinin (Triticum aestivum), Alexa647-labelled; test: Alexa647-WGA lectin binding to printed small molecules – biochemical, small-molecule microarray, 635/667 nm fluorescence, artefact control for SMM control-protein annotation, profiling panel (AID 1140); conditions: WGA-A647 binding, 635 nm fluorescence, higher = more signal;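 further: score merges 667 nm feature emission with signal to noise over triplicate slides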
[17] = target: Luciferin 4-monooxygenase (Photinus pyralis) (UniProt P08659); test: inhibition of purified Photinus pyralis luciferase – biochemical, luminescence, purified enzyme, 2006 set, primary screen (AID 1141); conditions: purified firefly luciferase, SteadyGlo luminescence, 30 min; higher = more signal, called active from +8 up or from −8 down;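 further: cell-free assay with purified firefly luciferase at 100 ng per well in PBS; test concentration not given here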
Luciferin 4-monooxygenase (Photinus pyralis), sequence (P08659 whole entry, looked up): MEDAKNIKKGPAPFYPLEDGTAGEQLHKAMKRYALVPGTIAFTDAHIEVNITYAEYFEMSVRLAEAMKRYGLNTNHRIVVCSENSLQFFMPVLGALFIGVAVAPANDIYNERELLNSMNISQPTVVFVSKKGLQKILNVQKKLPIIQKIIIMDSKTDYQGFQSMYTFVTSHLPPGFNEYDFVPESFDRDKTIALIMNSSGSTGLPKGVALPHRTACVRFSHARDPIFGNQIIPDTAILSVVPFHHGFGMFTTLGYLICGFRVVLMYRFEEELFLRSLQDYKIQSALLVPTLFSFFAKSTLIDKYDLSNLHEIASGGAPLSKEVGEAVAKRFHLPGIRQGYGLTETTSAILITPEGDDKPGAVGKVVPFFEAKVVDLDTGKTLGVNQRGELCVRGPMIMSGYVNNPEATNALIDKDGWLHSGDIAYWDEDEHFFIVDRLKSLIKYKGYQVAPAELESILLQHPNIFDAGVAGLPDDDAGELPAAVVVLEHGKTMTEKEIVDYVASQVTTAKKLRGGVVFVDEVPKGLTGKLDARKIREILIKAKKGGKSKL

SMILES	composite z-score (Albumin (Bos taurus))	composite Z-score [1]	composite z-score [2]	composite z-score [3]	composite z-score [4]	composite z-score [5]	composite z-score [6]	composite z-score (Sam68 (KHDRBS1))	composite z-score [7]	composite z-score [8]	composite z-score [9]	composite z-score [10]	composite z-score [11]	composite z-score [12]	composite z-score [13]	composite z-score [14]	z-score [15]	composite z-score (Lefty1)	composite z-score [16]	z-score [17]
C#CCN([C@@H](Cc1ccccc1)C(=O)OC)[C@@H](/C=C/C1CC1)[C@H](O)Cc1ccccc1	0.801	-0.275 (inactive)	-0.0984	-0.208	-0.321	-0.0769	0.868	-0.326	1.16	-1.5	-0.429	-0.515	-0.157	-0.873	0.722	-0.0248	3.45	0.166	0.0211	0.412 (inactive)
CN1C(=O)C2C=CC(C(O)c3cccn3C)N(Nc3ccc([N+](=O)[O-])cc3[N+](=O)[O-])C2C1=O (stereo not given)	0.38	-0.398 (inactive)	0.0681	0.476	0.848	0.856	0.376	-0.0879	-0.248	-0.0516	0.421	0.414	0.0533	-0.232	-0.201	0.275	0.0408	-0.583	0.408	0.679 (inactive)
COc1cc(NN2C(C(O)c3cc(OC)c(OC)c(OC)c3)C=CC3C(=O)N(C)C(=O)C32)cc(OC)c1OC (stereo not given)	1.03	0.328 (inactive)	0.499	-0.0028	0.67	2.77	0.0495	1.23	0.0976	0.894	0.661	1.07	0.368	0.169	0.67	0.0023	1.38	0.289	0.694	0.229 (inactive)
COc1ccc([Si](C)(C)[C@@H]2[C@@H](CC(=O)N3CCC[C@H]3CO)O[C@]3(C(=O)N(Cc4cccc(N5C(=O)COc6ccccc65)c4)c4ccccc43)[C@H]2C)cc1	0.577	0.254 (inactive)	-0.0821	-0.167	0.462	0.664	0.271	1.3	0.291	1.12	1.43	1.21	0.438	0.711	0.821	1.22	-0.522	0.984	1.15	-0.23 (inactive)
Cc1cc(C)c(C(O)C2C=CC3C(=O)N(c4ccccc4)C(=O)C3N2Nc2ccccc2F)c(C)c1 (stereo not given)	0.553	0.224 (inactive)	0.0602	0.0278	0.365	1.08	0.725	-0.186	0.0036	0.511	1.29	-0.103	0.39	0.859	0.0286	-0.435	-0.909	-0.589	0.403	-0.746 (inactive)
CC1CC/C=C\[C@H]2OC34C=CCN(c5ccc(Cl)cc5)C(=O)[C@H]3N(C(C)CO)C(=O)[C@]4(C)C2C(=O)O1 (stereo not given in full)	-1.07	-0.408 (inactive)	-0.322	-0.14	0.768	-0.66	1.27	-0.297	-0.482	-0.863	-0.984	-1.5	-0.177	-0.173	-0.954	-1.06	0.798	-0.847	0.429	-1.14 (inactive)
COc1cc2c(cc1O)C(C1CC1)N(Cc1cccc(OC(F)(F)F)c1)CC2 (stereo not given)	0.353	0.926 (inactive)	-0.0824	-0.0846	0.814	1.06	0.762	-0.316	0.13	-0.744	-0.144	-0.922	-0.662	-1.03	0.167	0.357	-1.46	-0.255	-0.181	0.187 (inactive)
CCCCCCc1nc(Cc2cc(OC)c(OC)c(OC)c2)cc2c1[Si](C(C)C)(C(C)C)OC2	-0.526	0.0886 (inactive)	-0.0395	-0.153	-0.0134	0.157	-0.0343	0.239	0.472	0.524	-0.215	-0.517	-0.191	-0.0217	0.422	0.521	0.185	0.566	-0.0555	0.809 (inactive)
CCCC=C(CCC)[C@@H](NS(=O)(=O)CC12CCC(CC1=O)C2(C)C)c1ccc(C(=O)OC)cc1 (stereo not given in full)	0.0225	0.234 (inactive)	0.344	0.0727	-0.0343	2.12	0.154	0.96	-0.14	0.438	1.33	0.71	0.187	0.0749	0.107	-0.056	0.237	0.134	0.301	2.15 (inactive)
NC(=O)[C@H]1[C@@H]2C(=O)O[C@@H](c3ccccc3)[C@@H](c3ccccc3)N2[C@@H](c2ccc(OCCO)cc2)[C@]12C(=O)Nc1ccc(C#CCCO)cc12	0.586	0.988 (inactive)	0.0203	0.0252	0.537	1.26	0.204	1.16	0.0273	1.07	0.92	1.18	0.798	0.746	1.13	0.35	-0.262	0.551	0.9	-1.05 (inactive)
Cc1ccc(S[C@]2(C(=O)NCC(F)(F)F)CC(=O)N(Cc3cc(C(F)(F)F)cc(C(F)(F)F)c3)[C@@H]2c2ccc(CO)cc2I)cc1	0.803	0.439 (inactive)	-0.291	-0.164	0.14	0.869	-0.0008	-1.47	-1.54	-0.41	0.214	-0.698	-0.301	-0.994	-0.887	-0.91	-1.01	-0.708	-0.314	1.5 (inactive)
